Source: publication PMC12751014, “Non-Catalytic Inhibitors of the p38/MK2 Interface: Repurposing Approved Drugs to Target Neuroinflammation in Alzheimer’s Disease” (Journal of Medicinal Chemistry, 2025)
Screen size: about 1,900 compounds; about 50 (3%) showed an effect of 50% or more. The list comes from a sample in which strong results are over-represented; it also holds similar structures and randomly drawn compounds.

Biological target: p38/MK2 protein–protein interaction (VF-p38α / GST-MK2) (Homo sapiens, UniProt Q16539)
Experiment: primary screen, percent of control activity; higher = less effect of the substance
Set-up: species or system HEK293T cell lysate transfected with VF-p38α and GST-MK2; unclear (methods say 'quintuplet replicates')
Procedure: The TR-FRET assay was conducted in a 1536-well plate (Corning, catalog no. 3724) with HEK293T cell lysate transfected with VF-p38α and GST-MK2. Cell-lysate concentration was optimized with a titration experiment. Anti-Flag-Tb and anti-GST-d2 antibodies (Revvity, catalog no. 61FGBTLB) were used to couple p38α and MK2, respectively. A multiple-drop Combi dispenser (Thermo Scientific) combined reaction mixtures in quintuplet replicates. The TR-FRET signals were measured using a BMG Labtech PHERAstar FSX plate reader and normalized to the percent of DMSO control.

Chain of p38/MK2 protein–protein interaction (VF-p38α / GST-MK2) (Q16539 2-360 limits assumed): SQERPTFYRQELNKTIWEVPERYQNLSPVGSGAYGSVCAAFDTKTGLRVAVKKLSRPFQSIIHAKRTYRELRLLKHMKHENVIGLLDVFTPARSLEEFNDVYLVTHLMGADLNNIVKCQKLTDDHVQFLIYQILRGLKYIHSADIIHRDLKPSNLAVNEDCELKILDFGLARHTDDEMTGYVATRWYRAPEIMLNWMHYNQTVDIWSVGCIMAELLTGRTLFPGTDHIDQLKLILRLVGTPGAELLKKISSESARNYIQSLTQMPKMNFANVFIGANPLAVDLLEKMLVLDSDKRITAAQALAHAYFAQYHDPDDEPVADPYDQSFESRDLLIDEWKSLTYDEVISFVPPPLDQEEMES

SMILES	Pct of control
Cc1cccc(C)c1NC(=O)C1CCCCN1C.Cl (stereo not drawn)	95.5%
COc1cccc2c1C(=O)c1c(O)c3c(c(O)c1C2=O)CC(O)(C(=O)CO)CC3OC1CC(N)C(OC2CCCCO2)C(C)O1 (stereo not drawn)	56.6%
COc1ccc2nc([S@@+]([O-])Cc3ncc(C)c(OC)c3C)[nH]c2c1	89.4%
CC(C)c1cc(C(C)C)c(CC(=O)NS(=O)(=O)Oc2c(C(C)C)cccc2C(C)C)c(C(C)C)c1	36.9%
Cc1cc(C(C#N)c2ccc(Cl)cc2)c(Cl)cc1NC(=O)c1cc(I)cc(I)c1O (stereo not drawn)	45.2%
COc1cc2nccc(Oc3ccc(NC(=O)C4(C(=O)Nc5ccc(F)cc5)CC4)cc3)c2cc1OC.O=C(O)CC(O)C(=O)O	72.9%
Cc1onc(-c2ccccc2)c1-c1ccc(S(N)(=O)=O)cc1	91.8%
CC(=O)OC1(C(C)=O)CCC2C3C=C(C)C4=CC(=O)CCC4(C)C3CCC21C (stereo not drawn)	106%
COC(=O)C1=CO[C@@H](O[C@@H]2O[C@H](CO)[C@@H](O)[C@H](O)[C@H]2O)[C@@H]2C(CO)=CC[C@H]12	90.4%
NNC(=O)c1ccncc1	86.5%
CCCCCCCCCCCCCCCC(=O)OCC(O)C1OC(=O)C(O)=C1O (stereo not drawn)	33.2%
CN1C(=O)CCS(=O)(=O)C1c1ccc(Cl)cc1 (stereo not drawn)	95.4%
Cc1cc(NC(=O)Nc2ccc(N(C)C)cc2)c2cc(F)cc(F)c2n1	89.3%
CN(CC(=O)N(Cc1ccc(C2CCCCC2)cc1)c1ccc(C(=O)O)cc1)S(=O)(=O)c1c(F)c(F)c(F)c(F)c1F	24.1%
COC(=O)Nc1nc2ccc(C(=O)c3cccs3)cc2[nH]1	97.5%
O=C(Oc1ccc([N+](=O)[O-])cc1)N1CCC(C(O)(c2ccc3c(c2)OCO3)c2ccc3c(c2)OCO3)CC1	94.2%
COC(=O)C1=C(C)NC(C)=C(C(=O)OC)C1c1ccccc1[N+](=O)[O-]	87%
C=C1C(=O)[C@]23[C@H](O)[C@H]1CC[C@H]2[C@@]12CO[C@]3(O)[C@@H](O)[C@@H]1C(C)(C)CC[C@@H]2O	42.8%
OCc1c[nH]c2ccccc12	76.2%
Cc1c(NC(=O)c2ccc(C(C)(C)C)cc2)cccc1-c1cn(C)c(=O)c(Nc2ccc(C(=O)N3CCOCC3)cc2)n1	104%
C[C@@H]1[C@H](O)[C@@H](C)/C=C/C=C/C=C/C=C/C=C/C=C/C=C/[C@H](O[C@@H]2O[C@H](C)[C@@H](O)[C@H](N)[C@@H]2O)C[C@@H]2O[C@](O)(C[C@@H](O)C[C@@H](O)[C@H](O)CC[C@@H](O)C[C@@H](O)CC(=O)O[C@H]1C)C[C@H](O)[C@H]2C(=O)O	48.7%
CN(C)CCCN1c2ccccc2Sc2ccc(Cl)cc21.Cl	90.9%
CCC1OC(=O)C(C)C(OC2CC(C)(OC)C(O)C(C)O2)C(C)C(OC2OC(C)CC(N(C)C)C2O)C(C)(O)CC(C)C(=NOCOCCOC)C(C)C(O)C1(C)O (stereo not drawn)	103%
COC(=O)C1=C(C)NC(C)=C(C(=O)OCCN2CCN(C(c3ccccc3)c3ccccc3)CC2)C1c1cccc([N+](=O)[O-])c1 (stereo not drawn)	121%

SMILES	Pct of control
CC(C)NC[C@H](O)COc1ccc(CCOCC2CC2)cc1.Cl [S4085]	94.4%
Cc1cc(Nc2ccc(NC(=O)c3ccc(Nc4ccnc5ccccc45)cc3)cc2)nc(N)n1	17.7%
CS(=O)(=O)Nc1ccc([N+](=O)[O-])cc1Oc1ccccc1	95.3%
O=c1cc[nH]c(=S)[nH]1	98.2%
O=C(O)C=CC(=O)O.c1ccc2nc(N3CCNCC3)ccc2c1	98.6%
COc1ccc(C2C(=O)c3ccccc3C2=O)cc1	93.2%
COc1ccc(CCC(=O)c2c(O)cc(OC3OC(CO)C(O)C(O)C3OC3OC(C)C(O)C(O)C3O)cc2O)cc1O (stereo not drawn)	94.3%
CN(c1ncccc1CNc1nc(Nc2ccc3c(c2)CC(=O)N3)ncc1C(F)(F)F)S(C)(=O)=O.Cl	76.7%
CCn1nc(C(=O)O)c(=O)c2cc3c(cc21)OCO3	86.4%
O=c1cc(-c2cccc3c2Sc2ccccc2S3)oc(N2CCOCC2)c1	88.7%
COc1ccc(-c2cnc3c(-c4cccc5ncccc45)cnn3c2)cc1	23.2%
C=CC(=O)Nc1cccc(Sc2nc(Nc3ccc(N4CCN(C)CC4)cc3)ncc2Cl)c1	91.7%
CC1=CC(=O)NS(=O)(=O)O1.[K]	95.6%
CC(C)(C)c1cc(C(C)(C)C)c(NC(=O)c2c[nH]c3ccccc3c2=O)cc1O	111%
NC(N)=NS(=O)(=O)c1ccc(N)cc1	105%
COc1cc2c(cc1-c1c(C)noc1C)ncc1[nH]c(=O)n(C(C)c3ccccn3)c12 (stereo not drawn)	53.6%
O=C(CCCCCCC(=O)Nc1ccc([C@H]2O[C@@H](CSc3nc(-c4ccccc4)c(-c4ccccc4)o3)C[C@@H](c3ccc(CO)cc3)O2)cc1)NO	20.4%
CN(C)CC(c1ccc(O)cc1)C1(O)CCCCC1 (stereo not drawn)	98.6%
O=C(NNc1ccccc1)c1ccncc1	97.3%
CN1C(C(=O)Nc2ccccn2)=C(O)c2sc(Cl)cc2S1(=O)=O	94.2%
CN(C)C1C(=O)C(C(N)=O)=C(O)C2(O)C(=O)C3=C(O)c4c(O)cccc4C(C)(O)C3C(O)C12 (stereo not drawn)	90.8%
CC(=O)O.CC(=O)O.CCC(C)CC(C)CCCCCCCCC(=O)NC1CC(O)C(NCCN)NC(=O)C2C(O)CCN2C(=O)C(C(O)CCN)NC(=O)C(C(O)C(O)c2ccc(O)cc2)NC(=O)C2CC(O)CN2C(=O)C(C(C)O)NC1=O (stereo not drawn)	114%
CCCC1OC2CC3C4CCC5=CC(=O)C=CC5(C)C4C(O)CC3(C)C2(C(=O)CO)O1 (stereo not drawn)	101%
CC(NC(=O)C(C#N)=Cc1cccc(Br)n1)c1ccccc1 (stereo not drawn)	24.1%
